Source: PubChem BioAssay
TEAD-YAP inh: TEAD-YAP interaction inhibition; HEK-TIYL cells, TEAD-Gal4/YAP UAS-luciferase luminescence; inhibition, % at 9.12 µM; 1.4% of 640,000 active; in the data active means inhibition above about 32%;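 further: 0% = median of test compound wells and 100% = reference inhibitor wells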
FBW7 activator: human FBW7 E3 ligase activation, primary screen; Q969H0; AlphaScreen FBW7–phospho-cyclin E peptide binding, activator screen; normalized activity (activation), % at 26.1 µM; 0.13% of 650,000 active; in the data active means normalized activity above about 1.9%;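 further: purified mutant Fbw7 with reduced substrate affinity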
GPR151 ag: human GPR151 activation | Q8TDV0 | PathHunter beta-arrestin GPR151 cells, luminescence | activation, % at 11.2 µM | 1% of 650,000 active; in the data active means activation above about 4.9%;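 further: 0% = median of compound wells and 100% = cells with positive control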
MITF inh: inhibitors of human MITF. AlphaScreen MITF homodimerization, bead proximity signal. inhibition, % at 2.6 µM. O75030. 0.91% of 650,000 active; in the data active means inhibition above about 50%;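 further: 0% = vehicle wells with protein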
Target sequence (O75030 whole entry, looked up): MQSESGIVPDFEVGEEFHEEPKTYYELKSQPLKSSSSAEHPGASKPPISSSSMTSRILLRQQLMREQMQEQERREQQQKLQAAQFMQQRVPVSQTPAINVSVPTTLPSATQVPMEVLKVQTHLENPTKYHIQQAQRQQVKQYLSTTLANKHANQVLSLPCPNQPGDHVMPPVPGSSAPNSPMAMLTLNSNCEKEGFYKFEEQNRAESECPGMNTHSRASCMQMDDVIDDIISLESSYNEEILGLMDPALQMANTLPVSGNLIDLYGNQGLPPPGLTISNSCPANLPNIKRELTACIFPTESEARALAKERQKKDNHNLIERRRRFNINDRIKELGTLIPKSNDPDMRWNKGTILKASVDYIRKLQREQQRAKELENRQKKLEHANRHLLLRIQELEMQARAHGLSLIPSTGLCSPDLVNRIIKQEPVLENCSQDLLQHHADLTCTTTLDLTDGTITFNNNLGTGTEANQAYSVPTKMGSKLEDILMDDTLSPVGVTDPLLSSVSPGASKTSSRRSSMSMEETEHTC
An asterisk follows results filed as active. This is a sample that favours compounds with a hit; in the whole collection about 3.5% have one here.

SMILES	TEAD-YAP inh	FBW7 activator	GPR151 ag	MITF inh
COC(=O)COc1ccc(NC(=O)c2ccc(C(C)(C)C)cc2)cc1	43.5*	-0.2	-0.9	-22.1
COc1ccc(C(=O)N/N=C(\C)CC(=O)NCc2ccco2)cc1	-51.8	1.4	-0.8	24.2
CCOC(=O)C1CCN(c2ccc3nncn3n2)CC1	5.3	0.1	0.9	2.3
CCCCN(CC)S(=O)(=O)c1ccc(C(=O)Nc2ccc3sc(C)nc3c2)cc1	52.6*	0.0	-0.1	20.9
COCCn1cc(C(=O)NCCc2ccc(Cl)cc2)c2c3ccccc3n(C)c2c1=O	6.7	0.0	-0.8	-3.6
COc1ccc2c(=O)cc(-c3ccccc3)oc2c1	-36.3	-0.1	0.5	2.4
Cc1ccc(N=c2c([N+](=O)[O-])nn(-c3cccc(C)c3)n2O)cc1	2.8	-0.8	0.6	22.1
N#Cc1ccsc1NC(=O)c1cccc2ccccc12	47.4*	0.5	0.8	-4.8
Cc1ccsc1-c1nc(CSCC(=O)N2CCCC2)c(C)o1	46.1*	-0.1	0.1	-3.5
O=C1NC(=S)N(c2ccc(Cl)cc2)C(=O)/C1=C\c1ccoc1	10.2	-0.1	-2.2	34.2
c1cc(-n2cnc3c(NCCN4CCOCC4)nc(N4CCOCC4)nc32)cs1	55.8*	-0.1	-0.6	-0.5
Cn1c(=O)oc2cc(S(=O)(=O)NCCN3CCN(c4ccccc4F)CC3)ccc21	1.4	0.3	0.4	14.1
COc1ccc(OC)c(NC(=O)c2sc3nc4ccc(C)cc4cc3c2N)c1	-6.7	-0.2	-0.1	-5.0
CN(C)S(=O)(=O)c1ccc(C(=O)NC(=S)Nc2ccc(-c3nc4ccccc4[nH]3)cc2)cc1	-27.7	3.9*	-1.5	-17.4
Cn1nnc2cc(NC(=O)Nc3ccccc3F)ccc21	11.5	0.2	-2.9	2.1
COc1ccccc1C1C(C(=O)OC2CCCC2)=C(C)NC2=C1C(=O)CC(c1ccccc1)C2 (stereo not given)	-2.0	2.6*	0.8	1.7
Cc1ccc2c(c1)N(Cc1c(C)noc1C)C(=O)C(C)O2 (stereo not given)	3.4	-0.1	1.4	13.9
COc1cc(Nc2nc(SCC(=O)c3ccc(Br)cc3)nc3ccccc23)cc(OC)c1	0.0	0.0	-0.5	-4.7
Nc1ccc(-c2ccc(-c3ccc(N)cc3)cc2)cc1	74.0*	43.1*	-0.6	10.8
O=[N+]([O-])c1cccc(S(=O)(=O)N(CCCN2CCOCC2)Cc2cccs2)c1	-5.7	0.0	1.1	45.4
COc1cc2nc(N3CCC(N4CCOCC4)CC3)nc(Nc3ccc(NC(C)=O)cc3)c2cc1OC	-0.4	0.1	-0.1	10.9
COc1ccccc1C(=O)Nc1nnc(-c2ccc(F)cc2)o1	-2.7	0.2	0.7	-0.1
CCc1ccc(OCCN2CCNCC2)cc1	-3.5	-0.3	-1.0	9.3
COc1ccc(/C=c2/sc3nc4ccccc4n3c2=O)c(OC)c1	-23.9	0.3	-1.4	19.5
COC(=O)C(C(=O)Nc1ccccc1C)C1CCCC1 (stereo not given)	-6.3	0.2	0.1	7.3
SMILES	TEAD-YAP inh	FBW7 activator	GPR151 ag	MITF inh
Cc1ccc(C)c(N2CCN(C(=O)C34CC5CC(C3)CC(n3nnc(C)n3)(C5)C4)CC2)c1	36.8*	0.6	-0.9	24.0
COc1ccc(/C=C2\SC(=O)NC2=Nc2ccc(C)cc2)c(OC)c1	57.6*	-0.2	0.9	-3.7
CC(=O)N1c2ccccc2NC2=C(C(=O)CCC2)C1c1cccs1 (stereo not given)	49.3*	-0.1	1.2	-3.3
CC(C)n1cnc2c(NC3CC3)nc(N3CCN(c4ccccn4)CC3)nc21	35.3*	-0.2	2.5	11.8
Cn1c2ccccc2c2nnc(N/N=C/c3ccccn3)nc21	35.6*	-1.0	-0.1	44.6
COc1cc(/C=C2/C(=N)N3OC(C)=CC3=NC2=O)ccc1OCc1ccc2c(c1)OCO2	48.2*	0.0	-6.5	12.5
CCN(CC)C(=O)C1CCCN(c2nc(Nc3cc(OC)c(OC)c(OC)c3)c3ncn(C(C)C)c3n2)C1 (stereo not given)	34.1*	-0.1	0.0	13.3
CCN1/C(=C/c2ccc3cc(C)ccc3[n+]2C)Sc2ccccc21	75.8*	-0.3	1.9	23.1
CC[n+]1c(/C=C2\Sc3ccccc3N2CCO)ccc2cc(OC)ccc21	69.7*	-0.9	2.3	3.0
CCOc1ccc(/C=C/c2nc3ccccc3c(=O)o2)cc1	83.2*	0.0	-8.4	-2.7
c1cc(Nc2cc(C3CC3)[nH]n2)cc(Nc2ccc(N3CCOCC3)cc2)n1	85.4*	-0.6	0.6	13.9
CSc1ccccc1C(=O)Nc1ccc(Br)cc1	-4.8	0.0	-1.0	13.2
